# Data as given in PubChem BioAssay AID1817 (Sanford-Burnham Center for Chemical Genomics, 2009).
# Hit rate of the full screen: of about 290,000 compounds, about 50 (0.02%) were called active. The full list was thinned out, with actives kept by preference. Potency and affinity values are given separately. Unmarked numbers belong to inactive results.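 The calls were made as follows: active = displacement of at least 50% at 20 µM, with a fluorescence ratio check between 0.3 and a set limit; inactive = the rest.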
# Molecular target: E3 ubiquitin-protein ligase SIAH1 (Homo sapiens) (UniProt Q8IUQ4)
# Sequence (Q8IUQ4 whole entry, looked up): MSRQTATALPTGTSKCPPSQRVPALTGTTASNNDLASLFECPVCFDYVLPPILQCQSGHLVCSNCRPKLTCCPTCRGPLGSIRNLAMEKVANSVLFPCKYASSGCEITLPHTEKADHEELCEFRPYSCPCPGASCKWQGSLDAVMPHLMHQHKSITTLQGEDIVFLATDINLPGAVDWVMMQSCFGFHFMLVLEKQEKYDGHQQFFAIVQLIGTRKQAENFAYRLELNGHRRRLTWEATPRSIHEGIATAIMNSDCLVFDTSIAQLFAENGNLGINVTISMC
# Test: blockers of Siah-1 interaction with plectin peptide – biochemical, fluorescence polarization, rhodamine-plectin, uHTS, primary screen (AID 1817);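 also: plate controls were Siah plus tracer with DMSO for no effect and tracer alone without Siah for full effect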
# Conditions: Siah-1 / rhodamine-plectin peptide fluorescence polarization; at 20 µM; stronger effect = higher value
row,Structure (SMILES),displacement
1,CC(=O)c1ccc(NC(=O)CCNS(=O)(=O)c2ccccc2F)cc1,-1.6%
2,Cc1[nH]c2ccccc2c1CCNC(=O)c1ccc2c(c1[N+](=O)[O-])C(=O)c1ccccc1C2=O,22.7%
3,CC(C)CNS(=O)(=O)c1ccc(CC(C)C)cc1,1.9%
4,COc1cccc(OCc2cc(C(=O)NC3CCOCC3)no2)c1,1.4%
5,O=C(Nc1ccc(Nc2ccncc2)cc1)c1ccc(Nc2ccnc3ccc([N+](=O)[O-])cc23)cc1[N+](=O)[O-],17.2%
6,O=C(NCc1ccco1)/C(=C\c1ccc(F)cc1)NC(=O)c1ccco1,5.4%
7,COc1ccc(C(=O)N2CCC(O)(c3ccc(Cl)cc3)CC2)cc1OC,-8.7%
8,O=C(CN1C(=O)N/C(=C\c2ccccc2OCc2ccc(C(=O)O)cc2)C1=O)Nc1ccc(F)cc1,1.1%
9,O=C(C1CCN(S(=O)(=O)c2ccc(F)cc2)CC1)N1CC=C(c2ccccc2)CC1,3%
10,Cc1sc2cc(-c3cccc([N+](=O)[O-])c3)c(-c3cccc([N+](=O)[O-])c3)c[n+]2c1C,5.1%
11,CN1CCN(C(=O)c2cn(-c3ccccc3)nc2-c2cccnc2)CC1,-0.3%
12,COc1cccc(C(C(=O)NC2CCCCC2)N(C(=O)c2cccs2)c2ccc3c(c2)OCO3)c1 (stereo not given),-1%
13,O=C(NCc1ccc(F)cc1)c1cc(-c2cccs2)on1,3.6%
14,CCOC(=O)C1(S(=O)(=O)c2ccc(Cl)cc2)CCN(Cc2ccc(C)cc2)CC1,-0.2%
15,Cc1ccc(NC(=O)CCC(=O)OCc2ccc(Br)cc2)cc1,1.1%
16,Cc1ccsc1C=Nc1ccc(O)cc1,55.3% (active)
17,COc1ccc(CCC(=O)Nc2ccc(S(=O)(=O)N3CCOCC3)cc2)cc1,1.9%
18,Cc1c(C)n(C(=O)CSc2nc3ccccc3[nH]2)c2ccccc12,51% (active)
19,CCOC(=O)c1cccc(NC(=O)CSc2nnc(C)n2Cc2ccccc2)c1,-0.6%
20,O=C(N1CCN(c2ccccc2F)CC1)C12CC3CC(CC(C3)C1)C2,-8.1%
21,C/C(=N\OC(=O)Nc1ccccc1)c1cnn(-c2cc(C(F)(F)F)cc(C)n2)c1C,5.7%
22,CC(C)(C)c1nnc(N/N=C/c2ccc(Br)cc2)n(N)c1=O,7.3%
23,Cc1cc(NS(=O)(=O)c2ccc(NC(=O)C(C)Oc3cc(C)c(Cl)c(C)c3)cc2)no1 (stereo not given),0.9%

row,Structure (SMILES),displacement
1,O=C(Cn1cnc2c(cnn2-c2ccccc2)c1=O)N1CCN(c2ccc(F)cc2)CC1,0.6%
2,CCOc1ccccc1-c1c2cc(O)c(=O)cc-2oc2cc(O)c(O)cc12,61.3% (active)
3,Cc1ccc(-c2nnc(SCC(=O)NC(=O)Nc3ccc(C)cc3C)n2N)cc1,5.1%
4,Nc1c(C(=O)NCc2ccco2)c2nc3ccccc3nc2n1CCc1ccc(F)cc1,2.1%
5,CCOC(=O)N1CCN(c2cc(NCCC(=O)O)c3c4c(onc24)-c2ccccc2C3=O)CC1,16.7%
6,O=C(N/N=C/c1cccnc1)c1ccc2c(c1)OCCO2,-2.3%
7,Cc1ccccc1Nc1nc(-c2sc(NC(=O)c3ccccc3)nc2C)cs1,-5.4%
8,O=C(CCC1CCCC1)N1CCN(C(=O)c2ccco2)CC1,-6%
9,CC12CCC(C(=O)N(NC(=O)c3ccc(O)cc3)C1=O)C2(C)C (stereo not given),-2.6%
10,CC(C)(C)c1ccc(C(CC(=O)O)NC(=O)Cc2ccc(Cl)cc2)cc1 (stereo not given),-2.3%
11,Nc1ccc(-c2c3ccc(=O)cc-3oc3cc(O)ccc23)cc1C(=O)O,3%
12,COCCn1c(C)c(C(=O)O)sc1=S,2.3%
13,CCc1nnc(NC(=O)c2ccc(COc3ccccc3Cl)o2)s1,5.6%
14,CC(C)COC(=O)c1ccc2c(c1O)C(=O)c1ccccc1C2=O,4.6%
15,CC(SCc1ccccc1)C(=O)Nc1ccccc1Br (stereo not given),-6.3%
16,O=c1[nH]n(-c2ccccc2)c(=O)c2ccccc12,0%
17,O=C(Nc1ccc(Nc2ccncc2)cc1)c1ccc([N+](=O)[O-])cc1,2.7%
18,Cn1c(Cl)c(/C=N/OC(=O)c2ccccc2Cl)c2ccccc21,-1.7%
19,O=C(Nc1ccc(Nc2ccncc2)cc1)c1ccc(Nc2ccnc3ccc([N+](=O)[O-])cc23)cc1,60% (active)
20,CCOCCCNc1nc2c(C)cccn2c(=O)c1/C=C1\SC(=S)N(C(C)CC)C1=O (stereo not given),53.2% (active)
21,C=CCc1cccc2cc(C(=O)Nc3ccc(NC(C)=O)cc3)c(=O)oc12,9.1%
22,CCCCCCOc1ccc(N2C(=O)CC(N3CCN(CCN=CC4=C(O)CC(C)(C)CC4=O)CC3)C2=O)cc1 (stereo not given),1.8%
23,O=C(Nc1ccc(Br)cc1)c1ccc(N2C(=O)C3CCCCC3C2=O)cc1 (stereo not given),-1%

row,Structure (SMILES),displacement
1,COC(=O)c1ccc2c(c1O)C(=O)c1ccccc1C2=O,71.8% (active)
2,Cc1ccsc1/C=N/N=C/c1sccc1C,-9.3%
3,CCN(CC)CCOC(=O)c1ccc(N/C=C(/C#N)c2nc(-c3ccc(OC)cc3)cs2)cc1,8.3%
4,CC(C)N1CCC(N2CCN(C/C=C/c3ccc(F)cc3)CC2CCO)CC1 (stereo not given),12%
5,O=c1[nH]c(-c2ccccc2Cl)nc2c1sc(=S)n2-c1ccccc1,2.3%
6,CCOC(=O)N/N=C\c1ccc(OC(=O)c2ccc3c(c2)OCO3)cc1,1.3%
7,COCCNC(=O)CSc1nc2cc(OC)c(OC)cc2c(=O)n1Cc1ccc(OC)cc1,0.2%
8,CN1C(=O)NC(c2ccccc2[N+](=O)[O-])C2=C1CC(C)(C)CC2=O (stereo not given),4.2%
9,Cc1cccc(C)c1NC(=O)C1CCCN1S(=O)(=O)c1ccc2c(c1)n(C)c(=O)c(=O)n2C (stereo not given),2.2%
10,CCc1nnc(NS(=O)(=O)c2ccc(NC(=S)NC(=O)/C=C/c3ccc(F)cc3)cc2)s1,12.9%
11,COc1cc(S(=O)(=O)NC(C)C)ccc1Cl,3%
12,O=C(O)c1ccc(NS(=O)(=O)c2ccc(C(=O)Nc3ccccc3)cc2)cc1,-5.7%
13,COc1cc(NS(=O)(=O)c2ccc(NC(=O)/C(=C/c3ccccc3Cl)NC(=O)c3ccccc3)cc2)nc(OC)n1,13.9%
14,O=C(NN1C(=O)C2CC=C(Cl)CC2C1=O)c1ccncc1 (stereo not given),69.4% (active)
15,C/C(=N\NC(=O)c1nnn(-c2nonc2N)c1CN1CCCCC1)c1ccccc1O,-0.3%
16,C/C(=N\NC(=O)c1c(Cl)cnn1C)c1cccc(NC(=O)COc2ccccc2)c1,0.3%
17,COc1cc2ncnc(NCc3ccccc3C)c2cc1OC,4.9%
18,Cc1nc(NC(=S)NC(=O)c2cncc(Br)c2)ccc1Br,-7%
19,CC1CCc2onc(C(=O)NCc3ccco3)c2C1 (stereo not given),3.6%
20,Nc1c(O)ccc2c1C(=O)c1ccccc1C2=O,14.9%
21,O=C(Nc1ccc(S(=O)(=O)Nc2nccs2)cc1)/C(=C/c1ccccc1Cl)NC(=O)c1ccccc1,54.4% (active)
22,O=C(NCc1ccccn1)C1CCN(S(=O)(=O)N2CCCC2)CC1,3.2%
23,Cc1ccc(/C=c2\s/c(=C(/C#N)C(=O)N3CCCC3)n(Cc3ccco3)c2=O)s1,-3%

row,Structure (SMILES),displacement
1,COc1ccc(C(CNC(=O)C(C)c2ccc3cc(OC)ccc3c2)N(C)C)cc1 (stereo not given),5.2%
2,COc1cc(/C=C(\C#N)c2nc(-c3cc4ccccc4oc3=O)cs2)ccc1O,2.9%
3,CN(CCOc1ccccc1)S(=O)(=O)c1ccc2oc3ccccc3c2c1,2.8%
4,O=C(COC(=O)c1ccc2c(c1Cl)C(=O)c1ccccc1C2=O)NC1CCCCC1,-2.2%
5,Cc1[nH]c2ccccc2c1C(=O)CSc1nc2ccccc2[nH]1,-0.5%
6,CC(=O)Nc1ccc(C(=S)NCCCO)cc1,-4.5%
7,COc1ccc(CCn2c(N)c(C(=O)NCc3ccco3)c3nc4ccccc4nc32)cc1OC,-1.3%
8,COc1ccc(/C=c2\s/c(=C(/C#N)C(=O)NCc3ccco3)n(-c3ccccc3)c2=O)cc1,21.4%
9,Cc1ccc(N(C)S(=O)(=O)c2cc3c(cc2C)NC(=O)CO3)cc1,-1%
10,CN1C(=O)NC(c2cccc([N+](=O)[O-])c2)C2=C1CCCC2=O (stereo not given),3%
11,Cc1ccc(O)c(N=Cc2cc(Cc3ccccc3)cc([N+](=O)[O-])c2O)c1,22.9%
12,O=C(O)c1nc(-c2ccccc2)n(-c2cccc(C(F)(F)F)c2)n1,-2.9%
13,Cc1ccc(S(=O)(=O)N2CCN(C(=O)c3cccs3)CC2)cc1C,-2%
14,CCc1nnc(NS(=O)(=O)c2ccc(NC(=S)NC(=O)/C=C/c3ccc([N+](=O)[O-])cc3)cc2)s1,12.8%
15,COc1ccccc1CN1CC(C(=O)N(C)Cc2ccc(C)o2)CCC1=O (stereo not given),-3.9%
16,CCOC(=O)CN1C(=O)CN(c2ccc(C)cc2)C1=O,5.5%
17,C=CCNC(=S)Nc1ccc2nsnc2c1,52.1% (active)
18,CCCN1C(=O)/C(=c2\s/c(=C3\C=Cc4ccccc4N3CC)c(=O)n2-c2ccccc2)SC1=S,-1.6%
19,COC(=O)c1cc2ccccc2oc1=O,-2.6%
20,Oc1ccc(Cl)cc1N=Nc1ccccc1,12.6%
21,CC(C)c1ccccc1NC(=S)N(C)C,-9.8%
